# Assay outcomes: PubChem BioAssay, several laboratories
# Only some compounds are listed: those with a hit (about 27% of all), similar ones and a draw of the others.
# CYP2C9 activ: increases human cytochrome P450 2C9 activity; P11712; recombinant CYP2C9, luciferin-H conversion, luminescence; stronger effect = higher value; factor 1 = untreated enzyme, 0 = blocked; activation factor at 5 µM; 96,000 compounds, 1.4% hits; AID 1024;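 active means activation factor of 2 or more for CYP2C9 at a 5 µM dose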;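 further: 0 = sulfaphenazole-blocked wells and 1 = vehicle-only wells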
# sEH activator: increases human soluble epoxide hydrolase activity | purified human sEH enzymatic activity, activator screen | activation, % at 2 µM | 91,000 compounds, 0.04% hits | P34913; in the data active means activation above about 37%
# CYP2C9 inh: human CYP2C9 inhibition; inhibition, % at 5 µM; 96,000 compounds, 20% hits; CYP2C9 Supersomes, luciferin-H conversion, luminescence; P11712; AID 777;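 active means blocking of liver enzyme CYP2C9 beyond about 50% at 5 µM, limit read from the data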
# CYP2C19 act: increases human CYP2C19 enzyme activity; P33261; recombinant CYP2C19, luciferin-H EGE luminescence; stronger effect = higher value; 0 = fully inhibited enzyme, 1 = untreated enzyme; activation factor at 5 µM; 96,000 tested, under 10 active; AID 1025;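 active means activation factor of at least 2 at 5 µM in the primary screen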;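 further: 0 = wells with 2.5 mM tranylcypromine and 1 = vehicle-only wells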
# Target sequence (P33261 whole entry, looked up): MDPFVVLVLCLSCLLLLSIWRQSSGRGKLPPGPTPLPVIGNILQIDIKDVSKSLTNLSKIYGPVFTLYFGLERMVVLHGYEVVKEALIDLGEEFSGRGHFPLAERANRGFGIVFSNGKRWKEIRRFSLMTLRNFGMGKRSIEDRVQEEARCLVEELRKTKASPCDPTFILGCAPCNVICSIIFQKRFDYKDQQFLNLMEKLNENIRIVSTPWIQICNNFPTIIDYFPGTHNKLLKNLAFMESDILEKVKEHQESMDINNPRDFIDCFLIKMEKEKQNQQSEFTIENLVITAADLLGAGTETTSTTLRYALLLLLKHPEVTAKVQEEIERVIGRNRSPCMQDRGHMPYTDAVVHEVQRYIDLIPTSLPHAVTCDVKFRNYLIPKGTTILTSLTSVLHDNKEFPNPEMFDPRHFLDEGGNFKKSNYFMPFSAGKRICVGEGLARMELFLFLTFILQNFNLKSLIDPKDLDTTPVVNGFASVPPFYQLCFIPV
# sEH inh: blocks human soluble epoxide hydrolase activity; recombinant human sEH enzymatic activity assay; 91,000 compounds, 0.34% hits; P34913; inhibition, % at 2 µM; AID 707; in the data active means inhibition above about 80%
# CYP2C19 inh: blocks human cytochrome P450 2C19; CYP2C19 Supersomes, luciferin-H EGE luminescence, 30 min; inhibition, % at 5 µM; 96,000 compounds, 21% hits; AID 778;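 active means CYP2C19 inhibition above a set limit at 5 µM in the primary screen, cut at about 50% in these data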;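 further: plate controls were negative control wells for no effect and 2.5 mM tranylcypromine positive control for full effect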
# Numbers without * were called inactive; x = no result shown.
SMILES,CYP2C9 activ,sEH activator,CYP2C9 inh,CYP2C19 act,sEH inh,CYP2C19 inh
COc1ccc(C=Nc2cccc3c(=O)[nH][nH]c(=O)c23)c2ccccc12,0.2,-9,79*,0.6,11,42
Cn1c(=O)oc2cc(S(=O)(=O)N3CCCC(C(=O)NCCN4CCOCC4)C3)ccc21 (stereo unspecified),1,-1,3,1.1,4,-5
CCn1ncc(Cl)c1C(=O)NC(C)c1ccccc1 (stereo unspecified),0.8,-6,20,0.4,11,62*
O=C(NCCC1=CCCCC1)c1cnc2n(c1=O)CCS2,x,-10,x,x,13,x
O=c1[nH]c2ccccc2n1CCCSCCCn1c(=O)[nH]c2ccccc21,0.1,x,88*,0.8,x,16
CCOC(=O)CNC(=O)Cn1cnc2c(nnn2-c2cccc(Cl)c2)c1=O,1.4,7,-44,0.9,-9,10
CC(C)n1nnnc1SCC(=O)NCc1ccc2c(c1)OCO2,0.6,-1,40,0.5,4,46
CCOC(=O)c1cnc(Nc2nc3ccccc3o2)nc1C,0.4,-12,58*,0.1,14,88*
Cc1ccc(NC(=O)CSCC#N)cc1,0.8,-4,22,0.9,5,9
COc1ccc(-c2ncncc2-c2csc(C)n2)c(O)c1OC,0.5,2,52*,0.4,-2,63*
CC1(C)C(=O)C2(CCCC2)C(=O)OC1c1ccco1 (stereo unspecified),0.8,-4,20,0.4,7,64*
CCc1cc(=O)oc2cc(C)c3c(C)coc3c12,0.8,-1,17,0.4,1,63*
CCN(CC)c1ccc(Nc2nc(N3CCOCC3)c3ccccc3n2)cc1,0.4,-15,55*,0.5,15,54*
CC(NC(=O)CCC1COc2ccccc2O1)c1ccccc1 (stereo unspecified),0.9,-9,7,0.5,9,51*
C=CCNc1ncnc2c1[nH]c1ccccc12,0.7,-6,28,0.7,6,33
Cc1ccccc1NC(=S)NC1CC2CCC(C1)N2Cc1ccco1 (stereo unspecified),1.1,-3,-6,1.1,6,-8
CC1(C)Cc2noc(N)c2C(C)(C)N1OC(=O)c1ccccc1,0.4,-5,57*,0,4,100*
O=S(=O)(NC1CCCC1)c1ccc(S(=O)(=O)N(Cc2cccs2)CC2CCCO2)cc1 (stereo unspecified),0,-4,97*,0,2,97*
CC(O)C(=O)NCCOCCOCCNC(=O)C(C)O (stereo unspecified),0.6,9,44,0.3,-8,66*
CCc1nnc2n1N=C(c1ccc(-c3ccc(Cl)cc3Cl)o1)CS2,x,-5,x,x,5,x
CC(C)(C)n1ncc2c(=O)n(CC(=O)c3ccccc3)cnc21,x,1,x,x,-2,x
Cc1sc2nc(SCC(=O)c3cc(C)n(CC4CCCO4)c3C)n(C(C)C)c(=O)c2c1C (stereo unspecified),0.1,x,88*,0.2,x,82*
Cc1cc(N(CN2CCCC2=O)C(=O)c2ccccc2)no1,0.9,x,8,1,x,3
CC1=C(C(=O)Nc2cc(C)ccc2C)C(c2cccs2)NC(=S)N1 (stereo unspecified),0.8,6,22,1,-1,1
O=C(Nc1ccccc1)N(Cc1ccccc1)Cc1ccccc1,0.7,5,28,1,-4,3
SMILES,CYP2C9 activ,sEH activator,CYP2C9 inh,CYP2C19 act,sEH inh,CYP2C19 inh
O=C(Nc1cccc(O)c1)c1cccc(S(=O)(=O)N2CCCC2)c1,0.8,-28,15,0.9,27,13
CN1CCc2c(c3c(n2C)CCN(C)[C@H]3c2ccccc2F)[C@@H]1c1ccccc1F,0.7,-14,27,0.9,16,6
COc1ccc(C2C(C#N)=C(C)NC3=C2S(=O)(=O)c2ccccc23)cc1 (stereo unspecified),x,12,x,x,-9,x
CCOc1ccccc1NC(=O)CSc1nc2cccnc2n1C,0.8,1,18,0.3,0,66*
COc1ccc(NC(=O)CSc2nccn2-c2cccc(OC)c2)cc1,0.3,4,70*,0.4,-2,59*
O=C(NCCc1ccccc1)C1CCCN(S(=O)(=O)c2cccs2)C1 (stereo unspecified),0.1,-48,86*,0.5,48,45
Nc1ccccc1SCC(=O)N1CCc2ccccc21,0.7,x,33,0.2,x,76*
N#CC1=C(N)NC(SCc2ccc(Cl)cc2)=C(C#N)C12CCCCC2,0,-40,100*,0,42,100*
Cc1ccc2c(c1)c1c3n2CCN(C(=O)CN2CCN(C)CC2)C3CCC1 (stereo unspecified),0.9,x,14,0.8,x,15
CC(=O)c1sc(NC(=O)CN2C(=O)CCC2=O)nc1C,x,3,x,x,-1,x
COc1cc(C(=O)N(Cc2cccc(Cl)c2)C2CCS(=O)(=O)C2)cc(OC)c1OC (stereo unspecified),0.9,14,12,1.1,-14,-10
CC(=O)Nc1cc(C(=O)N2CCN(C)CC2)ccc1Sc1ccc(C)cc1,0.9,-8,5,0.6,10,39
COc1ccc(N(C(=O)C(C)C)S(=O)(=O)c2cccs2)cc1,0.2,-4,80*,0,7,97*
Cc1cccc(-n2ccnc2SCC(=O)Nc2ccc3c(c2)OCCO3)c1,0.3,3,70*,0.6,-2,45
Cc1ccc(CNC(=O)CS(=O)CC(=O)O)cc1 (stereo unspecified),1.1,-11,-12,1.1,9,-10
CCOc1ccc(C2Nc3cccc4cccc(c34)N2)cc1OC,x,7,x,x,-4,x
CC(OCC(O)CN(C)CCOc1ccccc1)c1ccc(Cl)cc1 (stereo unspecified),0.6,5,37,0.2,-4,75*
CC(NC(=O)C(=O)NN=C1CCCCCCCCCCC1)c1ccccc1 (stereo unspecified),1,-20,-3,0.9,22,14
CCOC(=O)c1oc2ccc(S(=O)(=O)Nc3ccc4c(c3)n(C)c(=O)n4C)cc2c1C,0.1,-6,94*,0.2,5,79*
O=C(COc1ccc(Cl)cc1)NCc1nnc(SCC(=O)NCc2ccc3c(c2)OCO3)o1,0.3,-8,70*,0.5,8,46
O=C(NNC(=S)Nc1cccc2ccccc12)c1cccc(Br)c1,0,5,96*,0.1,-4,91*
COc1cccc(CNC(=O)CCCNS(=O)(=O)c2cccs2)c1,0.7,-7,30,0.7,6,32
CCCOc1ccc(N2C(=O)C3ON(c4ccccc4)C(CCC)C3C2=O)cc1 (stereo unspecified),0.5,-9,52*,0.7,10,32
N#CC1=C(N)Oc2n[nH]c(-c3ccccc3)c2C1c1ccncc1 (stereo unspecified),0.1,-10,89*,0.2,8,85*
COc1ccc(/C=C/C(=O)c2ccc(Cl)s2)cc1O,0.4,7,59*,0.5,-5,54*
O=C(Nc1cc(Oc2ccccc2)cc([N+](=O)[O-])c1)C12CC3CC(C1)CC(n1cnc(Cl)n1)(C3)C2,0.3,-11,68*,0.5,12,54*
CCC(C)[C@H](NC(=O)NCc1ccccc1)C(=O)O (stereo partly specified),1,-3,-2,1,0,-2
